# Values joined by “and” are separate entries in the source; they are usually repeats but may differ in a detail not shown here. Equal values may be shown once. Active and inactive are the calls of the source.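 The calls were made as follows, unless noted: active = z-score of at least 1.8 in each of two replicates, scored against plate mean and spread of sample wells; inactive = the rest.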 Starred links: 1 amine or outer side, 2 acyl side, 3 side chain; linkers in the order of their positions; H or OH if unused. Positions of bridges follow the written chain, without caps; N, C: chain ends. Non-standard residues stand in square brackets, D forms with d. Residues, ends and D or L forms follow the SMILES beside them. Chains are numbered I, II in the order given. Actinocin(9to1) = Cc1c2oc3c(C)ccc(C(=O)[*:1])c3nc-2c(C(=O)[*:2])c(N)c1=O; NMeV = CN[C@H](C(=O)O)C(C)C; Sar = CNCC(=O)O
# Columns and labels:
# [1] = sensitizers of A549 cells to miR-34 induction, primary screen, imaging, A549 dox-inducible miR-34, nuclei and caspase counts (AID 1347080;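 active = compounds whose cell count with miR-34 switched on is under 0.7 times the count with it off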); conditions: A549 miR-34 inducible, Hoechst nuclei count, 48 h
# [2] = viability rescue of complex I mutant cybrids, primary screen, cell-based, galactose medium, ATP luminescence (AID 1645843); conditions: complex I mutant cybrid cells, 72 h, stronger effect = higher value;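 also: positive z means more ATP and so rescue of galactose-driven cybrid death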
# [3] = molecular target: NAD(+) hydrolase SARM1 (Homo sapiens) (UniProt Q6SZW1); assay: SARM1 TIR NADase inhibitors, cell lysate, NAD-Glo luminescence (AID 1508614;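 active = compound whose remaining NAD level is above about 45 nM, limit read from the data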;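 also: higher remaining NAD means stronger inhibition of SARM1 NADase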); conditions: SAM-TIR HEK293T lysate NADase, at 1 µM, stronger effect = higher value
# Chain of NAD(+) hydrolase SARM1 (Homo sapiens) (Q6SZW1 whole entry, looked up, the tested form may be a part): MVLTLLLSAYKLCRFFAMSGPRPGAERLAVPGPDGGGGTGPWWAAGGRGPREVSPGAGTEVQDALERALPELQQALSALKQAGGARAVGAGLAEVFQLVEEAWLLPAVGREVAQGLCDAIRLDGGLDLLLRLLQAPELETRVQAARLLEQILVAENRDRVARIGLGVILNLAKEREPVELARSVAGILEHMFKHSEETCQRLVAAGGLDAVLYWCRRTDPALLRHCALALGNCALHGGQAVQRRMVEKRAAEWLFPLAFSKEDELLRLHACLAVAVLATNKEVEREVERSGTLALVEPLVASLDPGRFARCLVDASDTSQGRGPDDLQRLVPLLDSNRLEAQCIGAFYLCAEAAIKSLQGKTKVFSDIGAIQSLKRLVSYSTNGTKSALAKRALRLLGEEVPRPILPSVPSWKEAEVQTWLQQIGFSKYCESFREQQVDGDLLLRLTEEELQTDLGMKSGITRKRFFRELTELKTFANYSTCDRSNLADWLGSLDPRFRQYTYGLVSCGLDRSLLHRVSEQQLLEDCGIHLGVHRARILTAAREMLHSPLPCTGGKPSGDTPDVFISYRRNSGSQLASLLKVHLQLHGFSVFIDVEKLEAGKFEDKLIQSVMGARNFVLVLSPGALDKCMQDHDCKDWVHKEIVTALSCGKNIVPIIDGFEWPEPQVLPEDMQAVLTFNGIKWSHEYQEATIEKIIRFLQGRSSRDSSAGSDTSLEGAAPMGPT
# [4] = molecular target: Mitogen-activated protein kinase 7 (Homo sapiens) (UniProt Q13164); assay: ERK5 transactivation activators in reporter cells, primary screen, cell-based, HTS (AID 1508626;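 active = luciferase signal above three times the same-plate solvent-only control wells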;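 also: luciferase driven by Gal4-ERK5 fusion binding five Gal4 sites before minimal TATA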); conditions: HeLa Gal4-ERK5 transactivation, 18 h, at 5 µM, stronger effect = higher value
# Chain of Mitogen-activated protein kinase 7 (Homo sapiens) (Q13164 whole entry, looked up, the tested form may be a part): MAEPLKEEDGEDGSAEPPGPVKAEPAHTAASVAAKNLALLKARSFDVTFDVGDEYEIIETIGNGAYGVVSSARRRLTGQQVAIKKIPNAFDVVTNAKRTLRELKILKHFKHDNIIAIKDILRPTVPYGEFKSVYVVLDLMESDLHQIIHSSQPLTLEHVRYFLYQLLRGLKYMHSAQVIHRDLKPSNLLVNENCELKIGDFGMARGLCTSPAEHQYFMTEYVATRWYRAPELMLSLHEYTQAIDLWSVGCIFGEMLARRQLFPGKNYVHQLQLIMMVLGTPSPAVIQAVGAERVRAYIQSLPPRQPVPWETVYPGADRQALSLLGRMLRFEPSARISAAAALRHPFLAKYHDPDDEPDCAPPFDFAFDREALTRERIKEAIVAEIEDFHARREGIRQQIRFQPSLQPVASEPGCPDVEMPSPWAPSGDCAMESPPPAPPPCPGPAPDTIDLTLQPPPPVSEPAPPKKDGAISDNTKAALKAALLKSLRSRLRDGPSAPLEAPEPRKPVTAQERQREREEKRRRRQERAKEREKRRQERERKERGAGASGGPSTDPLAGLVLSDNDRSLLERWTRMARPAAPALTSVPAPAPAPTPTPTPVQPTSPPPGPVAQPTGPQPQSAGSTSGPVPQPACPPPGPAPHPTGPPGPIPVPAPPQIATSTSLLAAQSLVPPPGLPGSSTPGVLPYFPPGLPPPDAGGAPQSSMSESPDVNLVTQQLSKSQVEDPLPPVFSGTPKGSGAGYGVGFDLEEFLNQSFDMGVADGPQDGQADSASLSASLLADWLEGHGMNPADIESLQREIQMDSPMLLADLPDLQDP
# [5] = phospholipid biosynthesis inhibitors in animal cells, primary screen, cell-based, LOPAC library, screen 4 (AID 1347384; call rule not given here); conditions: phospholipid biosynthesis inhibition screen, at 10 µM
# [6] = survival rescue of mitochondrial mutant cells in low glucose, primary screen, MELAS cybrids, Rieske KO mouse fibroblasts, CellTiter-Glo (AID 1508586;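 active = mean z-score across replicates of 1.96 or higher in either the MELAS or the Rieske mutant cell line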;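 also: z relative to plate mean and SD of compound and empty wells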)
# [7] = inhibitors of Cryptococcus chitosan production, flow cytometry, Cibacron Brilliant Red staining (AID 1347148; call rule not given here;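 also: compound exposure lasted three days at 37 degrees C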); conditions: Cryptococcus neoformans chitosan, stronger effect = lower value; at 10 µM unless noted
# [8] = stronger effect = lower value, cell number ratio, induced over uninduced
# [9] = measured here: relative caspase fold change +Dox/-Dox
# [10] = measured here: total cells with miR-34 induction, stronger effect = lower value
# [11] = measured here: total cells without miR-34 induction
# [12] = MELAS cybrid survival, CellTiter-Glo 48 h, stronger effect = higher value
# [13] = Rieske KO mouse fibroblast survival, CellTiter-Glo 72 h
SMILES,"fold change [1, 8]","fold change [1, 9]","cell count [1, 10]","cell count [1, 11]",z-score [2],remaining NAD [3],luciferase signal [4],outcome [5],"z-score [6, 12]","z-score [6, 13]",fold fluorescence [7]
CNCCCCOc1ccccc1Cc1ccccc1,0.954 (inactive) and 0.995 (inactive),1.55 and 0.924,7470 and 8010,7840 and 8050,-1.31 (inactive) and -0.275 (inactive),,,,,,
COc1ccc(CN(CCN(C)C)c2ncccn2)cc1,0.86 (inactive),3.03,11900,13800,,10 nM (inactive),60 AU (inactive),,,,
C[C@@H]1CN(CCCn2c3ccccc3c3ccccc32)C[C@H](C)N1,0.959 (inactive),0.675,8000,8340,-0.695 (inactive),,,,,,
O=C(O)c1cc(O)c(O)c(O)c1,0.943 (inactive),4.52,11500,12200,,10 nM (inactive),100 AU (inactive),,,,
c1cnc(N2CCN(Cc3ccc4c(c3)OCO4)CC2)nc1,,,,,,,,inactive,-0.549 (inactive) and -0.596 (inactive),-0.536 and 0.482,
"Cc1c2oc3c(C)ccc(C(=O)N[C@@H]4C(=O)N[C@H](C(C)C)C(=O)N5CCC[C@H]5C(=O)N(C)CC(=O)N(C)[C@@H](C(C)C)C(=O)O[C@@H]4C)c3nc-2c(C(=O)N[C@@H]2C(=O)N[C@H](C(C)C)C(=O)N3CCC[C@H]3C(=O)N(C)CC(=O)N(C)[C@@H](C(C)C)C(=O)O[C@@H]2C)c(N)c1=O (I: T[dV]P[Sar][NMeV] / II: T[dV]P[Sar][NMeV]; ester I:1-I:C, II:1-II:C; linker I:N-II:N via Actinocin(9to1))",,,,,,10 nM (inactive),16 AU (inactive),,,,23.3 [at 107.6 µM] (inactive)
NCC1CCC(C(=O)Oc2ccc(CCC(=O)O)cc2)CC1 (stereo not given),0.97 (inactive),1.97,9870,10200,0.62 (inactive),,,,,,
CO/N=C1\CN(c2nc3c(cc2F)c(=O)c(C(=O)O)cn3C2CC2)CC1CN (stereo not given),0.847 (inactive),1.93,10700,12600,,10 nM (inactive),40 AU (inactive),,,,
COc1cc(C)c(Cc2cnc(N)nc2N)cc1OC,0.944 (inactive),1.06,9440,10000,0.02 (inactive),,,,,,
CC1(C)S[C@@H]2[C@H](NC(=O)C(C(=O)O)c3ccccc3)C(=O)N2[C@H]1C(=O)O (stereo not given in full),0.874 (inactive),0.602,11000,12600,,10 nM (inactive),84 AU (inactive),,,,
COc1cc2c(cc1OC)-c1cc(=Nc3c(C)cc(C)cc3C)n(C)c(=O)n1CC2,,,,,-0.95 (inactive) and -0.575 (inactive) and 0.465 (inactive),,,inactive,1.02 (inactive),1.81,11.7 [at 123.3 µM] (inactive)
CC[N+](C)(CC)CCOC(=O)C(O)(c1ccccc1)C1CCCCC1 (stereo not given),0.958 (inactive),1.3,8830,9210,0.47 (inactive),10 nM (inactive),,,,,
NC(=O)NC(=O)Cc1ccccc1,0.88 (inactive),0.863,11800,13400,,10 nM (inactive),160 AU (inactive),,,,
Oc1c(Cl)cc(Cl)cc1Sc1cc(Cl)cc(Cl)c1O,0.771 (inactive),1.86,8360,10800,,10 nM (inactive),24 AU (inactive),,,,
CCN(CC)CC1CCCCN1CC(=O)N1c2ccccc2C(=O)Nc2cccnc21 (stereo not given),0.915 (inactive) and 0.926 (inactive),1.68 and 0.696,10100 and 9240,11000 and 9980,0.18 (inactive) and -0.135 (inactive),,,,,,
CC(C)NC[C@@H](O)COc1cccc2ccccc12,0.945 (inactive),0.937,8050,8520,0.54 (inactive),10 nM (inactive),52 AU (inactive),,,,
O=C(O)c1ccccc1Nc1cccc(C(F)(F)F)c1,,,,,0.44 (inactive),10 nM (inactive),56 AU (inactive),,-0.231 (inactive) and 0.292 (inactive) and -0.218 (inactive),-0.153 and 0.0506 and 0.216,5.28 [at 177.8 µM] (inactive)
O=C1C(O)=C(O)C(=O)C(O)=C1O,0.863 (inactive) and 0.913 (inactive),1.35 and 4.01,9350 and 12000,10800 and 13100,,10 nM (inactive),20 AU (inactive),,,,
COc1cc(-c2ccc(=O)[nH]n2)ccc1OC(F)F,,,,,0.03 (inactive) and -0.045 (inactive) and 0.53 (inactive),,,,1.87 (inactive) and 1.14 (inactive),-0.582 and -0.616,7.45 [at 186.4 µM] (inactive)
Nc1c2c(nc3c1CCC3)CCCC2,1.06 (inactive),2.56,10500,9920,-0.465 (inactive),,,,,,

SMILES,"fold change [1, 8]","fold change [1, 9]","cell count [1, 10]","cell count [1, 11]",z-score [2],remaining NAD [3],luciferase signal [4],outcome [5],"z-score [6, 12]","z-score [6, 13]",fold fluorescence [7]
CCCOc1ccccc1-c1nc2n[nH]nc2c(=O)[nH]1,,,,,0.78 (inactive) and -0.305 (inactive) and 1.09 (inactive),10 nM (inactive),,inactive,0.137 (inactive) and -0.665 (inactive),-0.13 and -0.629,6.79 [at 184.3 µM] (inactive)
C=Cc1c(C)c2cc3[nH]c(cc4nc(cc5nc(cc1[nH]2)C(C)=C5CCC(=O)O)C(CCC(=O)O)=C4C)c(C)c3C=C,1.04 (inactive),1.36,9230,8840,-0.23 (inactive),10 nM (inactive),56 AU (inactive),,,,
OCc1cccnc1,0.908 (inactive),1.47,8900,9800,0.275 (inactive),10 nM (inactive),,,,,
O=C1CC2(CCCC2)CC(=O)N1CCNCC1COc2ccccc2O1 (stereo not given),0.839 (inactive) and 0.901 (inactive),1.72 and 0.868,8960 and 8470,10700 and 9400,0.655 (inactive) and -0.78 (inactive),,,,,,
COc1ccc(C2C(=O)c3ccccc3C2=O)cc1,0.879 (inactive),2.05,11100,12700,,10 nM (inactive),172 AU (inactive),,,,
NC1CCN(c2cccc(Cl)n2)CC1,0.969 (inactive) and 0.942 (inactive),1.72 and 1.85,9480 and 9570,9780 and 10200,0.81 (inactive) and 0.31 (inactive),,,,,,
O=C(NCCN1CCOCC1)c1ccc(Cl)cc1,,,,10300 and 10900 and 9280,0.645 (inactive) and 0.32 (inactive),,,inactive,0.188 (inactive) and 0.694 (inactive),0.0884 and 0.188,
CC(C)(Oc1ccc(CCNC(=O)c2ccc(Cl)cc2)cc1)C(=O)O,,,,,0.225 (inactive) and 0.83 (inactive),10 nM (inactive),40 AU (inactive),inactive,-0.161 (inactive) and 0.38 (inactive) and -0.46 (inactive),-0.148 and 0.0926 and -0.592,9.76 [at 138.2 µM] (inactive)
C=C[C@@]1(C)CC(=O)[C@]2(O)[C@@]3(C)[C@@H](O)CCC(C)(C)[C@@H]3[C@H](O)[C@H](OC(C)=O)[C@@]2(C)O1,0.943 (inactive),1.09,9780,10400,-0.315 (inactive),10 nM (inactive),44 AU (inactive),,,,
CCC(=O)O[C@H]1[C@H](O[C@@H]2[C@@H](C)[C@H](O[C@H]3C[C@@](C)(OC)[C@@H](O)[C@H](C)O3)[C@@H](C)C(=O)O[C@H](CC)[C@@](C)(O)[C@H](O)[C@@H](C)C(=O)[C@H](C)C[C@@]2(C)O)O[C@H](C)C[C@@H]1N(C)C,0.893 (inactive),3.7,11600,12900,,10 nM (inactive),180 AU (active),,,,
O=C(OCc1ccccc1)c1ccccc1,0.956 (inactive),3.44,12000,12500,,10 nM (inactive),88 AU (inactive),,,,
CC(=O)Oc1cccc(O)c1,0.87 (inactive),5.2,11300,13000,,10 nM (inactive),20 AU (inactive),,,,
O=c1c(-c2ccccc2)c1-c1ccccc1,0.804 (inactive),1.52,4690,5830,-1.44 (inactive),,,,,,
OCCOCCN1CCN(C2=Nc3ccccc3Sc3ccccc32)CC1,,,,,-0.095 (inactive) and 0.115 (inactive),10 nM (inactive),48 AU (inactive),,-0.365 (inactive) and 0.666 (inactive) and 0.0103 (inactive),-0.209 and 0.244 and 1.08,
O=C1C(=O)c2ccccc2C(O)=C1C1CCC(c2ccc(Cl)cc2)CC1 (stereo not given),,,,,-0.055 (inactive),10 nM (inactive),56 AU (inactive),,-0.28 (inactive) and 0.215 (inactive) and 0.186 (inactive),-0.105 and 0.155 and 0.7,
COC(=O)[C@H]1[C@H]2C[C@@H]3c4[nH]c5cc(OC)ccc5c4CCN3C[C@H]2C[C@@H](OC(=O)c2cc(OC)c(OC)c(OC)c2)[C@@H]1OC,,,,,-0.19 (inactive) and -0.39 (inactive),10 nM (inactive),64 AU (inactive),inactive,0.355 (inactive),1.28,
CCOC(=O)C1=C(C)NC(C)=C(C(=O)OC)C1c1cccc(Cl)c1Cl (stereo not given),,,,,-1.02 (inactive) and -1.48 (inactive) and 1.76 (inactive),10 nM (inactive),,inactive,-0.244 (inactive) and -0.163 (inactive) and -0.233 (inactive),-0.0889 and -0.113 and 0.553,
COc1cc(C(=O)OCCCN2CCCN(CCCOC(=O)c3cc(OC)c(OC)c(OC)c3)CC2)cc(OC)c1OC,,,,,-0.89 (inactive) and 0.995 (inactive) and -0.26 (inactive),10 nM (inactive),,inactive,0.925 (inactive) and 0.274 (inactive),0.203 and 0.937,
Cc1cccc(C)c1OCC(C)N (stereo not given),,,,,-0.045 (inactive) and 0.78 (inactive) and -0.055 (inactive),10 nM (inactive),52 AU (inactive),inactive,-0.0413 (inactive) and -0.119 (inactive),-0.286 and -0.0916,
COc1ccc(CCN2CCC(Nc3nc4ccccc4n3Cc3ccc(F)cc3)CC2)cc1,,,,,-0.615 (inactive) and -2.45 (inactive),10 nM (inactive),84 AU (inactive),,-0.668 (inactive) and -0.11 (inactive),-1.26 and 1.21,
